We go through 96 compounds from PubChem BioAssay AID796 (Columbia University Molecular Screening Center, 2007).

Among all 94,000 compounds or so, about 410 (0.44%) were called active.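 How the source made its calls: active means inhibition above about 30% together with a positive call from visual inspection of the well image (limit read from the data); inconclusive means inhibition above a set limit but visual check negative; inactive means inhibition not above a set limit, visual check negative.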 What follows is part of a selection rich in actives, with near analogues and random picks from the rest.

The assay in a line: inhibitors of IL-1B driven NFkB p65 nuclear import, primary screen, imaging, HUVEC, IL-1B stimulus, high-content imaging (AID 796).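 Further: nuclear over cytoplasmic p65 intensity ratio measured by imaging; 0% = IL-1B stimulated DMSO wells and 100% = unstimulated DMSO wells.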 The settings on record: HUVEC IL-1B NFkB p65 nuclear translocation imaging; at 2 µM; stronger effect = higher value.
For the compound `CNC(=S)NNC(=O)c1sccc1OCc1ccccc1`, the inhibition – broadly, the relative decrease from the control value, in per cent – is -4% (inactive).
For the compound `CCOC(=O)CNC(=O)CSc1nc2cccnc2n1CC`, the inhibition was -2.1% (inactive).
`COc1cc(OC)cc(C(=O)NC2CCN(C(=O)N3c4ccccc4Sc4ccccc43)CC2)c1`: the inhibition is -1.1% (inactive).
Next, `Cc1cccc(COc2ccccc2/C=N/Nc2ccc([N+](=O)[O-])cc2)c1`: -18.1% (inactive); `COC(=O)Nc1sc2nc(C)cc(C)c2c1-n1cccc1`: 8.1% (inactive); `Cc1ccc(C(=O)c2c(NC(=O)c3ccncc3)sc3c2CCCC3)cc1`: 2.2% (inactive).
Take `O=C(Oc1ccc([N+](=O)[O-])cc1)c1ccc2ccccc2n1`: the inhibition was 1.7% (inactive).
To `CCOc1ccc(NC(=O)C2CCCN(C(=O)Nc3ccccc3)C2)cc1` (stereo unspecified) belongs 5.5% (inactive); to `Cc1ccccc1NC(=O)C(C)c1ccc(-c2ccccc2)c(F)c1` (stereo unspecified), -13% (inactive).
Next, `Cn1c(CO)cnc1SCc1ccccc1`: -4.6% (inactive); `O=C(/C=C/c1ccco1)Nc1ccc(Oc2ccccc2)cc1`: -2.7% (inactive); `Cc1cc(C)cc(N(C(C)C(=O)Nc2c(C)n(C)n(-c3ccccc3)c2=O)S(C)(=O)=O)c1` (stereo unspecified): 47.4% (active).
Next, `COC(=O)c1ccc(C(=O)OC)c(NC(=S)N2CCCCC2)c1`: 8.4% (inactive); `Cc1ccc(C(c2nnnn2CS(=O)(=O)c2ccc(C)cc2)N2CCC(C)CC2)cc1` (stereo unspecified): -0.3% (inactive).
`COc1ccccc1NC(=S)NC(=O)C(C)C`: the inhibition is 13.7% (inactive).
Next, `CCOCc1nnc(NC(=O)CSc2ccc(C)cc2)s1`: 3.5% (inactive); `O=C(CSc1nnnn1C1CCCC1)Nc1ccc2c(c1)OCCO2`: -42.7% (inactive); `CSCCC(C(=O)NC1=NCCS1)N1C(=O)c2ccccc2C1=O` (stereo unspecified): -15.1% (inactive).
For the compound `Cc1cccc(C(=O)Nc2ccccc2N2CCN(c3ccc(F)cc3)CC2)c1`, the inhibition was 4.6% (inactive).
Take `O=C(CSc1nnc(Cn2cnc3ccccc32)o1)c1ccccc1`: the inhibition is 98.8% (active).
As for `COc1ccccc1NC(=O)/C=C/C(N)=O`, the inhibition is 43.6% (active).
With `Cc1ccc(-n2nc3c(c2NC(=O)c2ccc4c(c2)OCO4)CSC3)c(C)c1`, the inhibition was 36% (active).
To `Cc1cccc(NC(=O)c2ccccc2NC(=O)C(C)(C)C)n1` belongs -6.8% (inactive); to `O=C(NCCc1ccccc1)c1ccc(NC2=NC3CS(=O)(=O)CC3S2)cc1` (stereo unspecified), 0.8% (inactive).
Next, `C=CCn1c(COc2cccc3cccnc23)nnc1SCC(=O)OC`: 30.7% (active); `Cc1cc2c(c(=O)n1C)C(C(C)C)C(C#N)=C(N)O2` (stereo unspecified): 3.4% (inactive).
Next, `O=S(=O)(/N=C(/Nc1ccccn1)c1ccccc1)c1ccc(Cl)cc1`: -20.6% (inactive); `Cc1[nH]c(=O)c(C(=O)/C=C/c2ccccc2)c2c1CCCC2`: -9.9% (inactive); `O=C(Oc1ccccc1C(=S)N1CCCCC1)c1cc([N+](=O)[O-])cc([N+](=O)[O-])c1`: -5.6% (inactive).
On to `Cc1ccc(-n2nc(N)c3c(=O)oc(N(C)C)nc32)cc1`, for which the inhibition is -5.7% (inactive).
In the case of `CCOC(=O)c1c(N=CN(C)C)c(C#N)c2n1CCCC2`, the inhibition was 10.8% (inactive).
To `O=C(/C=C/Sc1ncn[nH]1)c1ccc(Cl)cc1` belongs 47.7% (active); to `Cc1cc(C)cc(N(CC(=O)Nc2c(C)n(C)n(-c3ccccc3)c2=O)S(C)(=O)=O)c1`, -3.1% (inactive); to `CN1CC(c2ccccc2)C2(COc3ccccc3C2=O)C12C(=O)Nc1ccccc12` (stereo unspecified), -0.2% (inactive).
For the compound `Cn1cnc([N+](=O)[O-])c1Sc1ccccc1`, the inhibition was 7% (inactive).
Consider `O=C(CN1CCCCCC1)Nc1ccc(Br)cc1Br`, for which the inhibition is 5.3% (inactive).
Next, `N#C/C(=C/c1ccc(Cl)cc1)NC(=O)c1ccccc1`: 0.7% (inactive); `Cc1ccc(N)cc1-n1c(C)ccc1C`: 4.3% (inactive); `CONC(=O)c1cc(OCC(F)(F)F)ccc1OCC(F)(F)F`: 4.4% (inactive).
As to `Cc1cc(C)c([N+](=O)[O-])cc1-c1ccc(/C=N/NC(=O)c2nonc2N)o1`, the inhibition was -17.6% (inactive).
As for `COc1ccc(/C=N\NC(=O)c2sc(N)nc2C)cc1OC`, the inhibition was 1.2% (inactive).
To `Cc1ccc(N(CC(=O)Nc2cc(C)cc(C)c2)S(=O)(=O)c2cccc3nonc23)cc1` belongs 0.6% (inactive); to `Cc1ccccc1N1CCN(CCCOc2ccc3c(C)cc(=O)oc3c2)CC1`, -2.5% (inactive); to `COc1ccc(/C=N/Nc2nc3ccccc3o2)cc1OC`, 45.9% (active).
Next, `COc1cccc(NC(=O)Cc2ccc(C)cc2)c1`: 3.1% (inactive).
Next, `CCOC(=O)c1cc(NC(=O)c2ccc(Cl)cc2)c(=O)oc1-c1ccccc1`: -5.2% (inactive).
Consider `COc1ccc(F)cc1S(=O)(=O)Nc1ccc2c(c1)OCO2`, for which the inhibition was -3.1% (inactive).
Next, `CCCCOc1ccc(C(=O)NCc2ccncc2)cc1`: -7.4% (inactive); `Cc1ccc(-c2csc(N(Cc3ccco3)C(=O)c3cccs3)n2)cc1`: 0.8% (inactive).
To `CCc1ccc(/C=N/NC(=O)c2ccc(OC3CCCC3)cc2)s1` belongs 0.3% (inactive).
Next, `N/C(=N\OC(=O)c1cc(-c2ccccc2)nc2ccccc12)c1ccncc1`: 8% (inactive); `COc1ccc(S(=O)(=O)Nc2ccc3c(c2)OCO3)cc1Cl`: 96.2% (active).
With `CCn1c2ccccc2c2cc(NC(=O)C/C(C)=N/NC(=O)c3ccccc3N)ccc21`, the inhibition is -8.3% (inactive).
With `CC(N)C12CC3CC(CC(O)(C3)C1)C2` (stereo unspecified), the inhibition is -22.4% (inactive).
To `CC(C)(C)c1ccc(C(=O)CSc2ncn[nH]2)cc1` belongs -29.2% (inactive); to `COc1cc(C(=S)N2CCOCC2)cc(OC)c1OC(=O)c1cc([N+](=O)[O-])cc([N+](=O)[O-])c1`, 2.4% (inactive); to `O=C(Cn1cncn1)N/N=C/c1c2ccccc2cc2ccccc12`, 10.3% (inactive).
As to `Cc1cccc(NC(=O)c2ccc(OCC(=O)NCc3ccccc3)cc2)c1C`, the inhibition was 12.8% (inactive).
To `CCCc1ccc(-c2c(C)sc(NC(=O)c3ccnn3C)c2C#N)cc1` belongs 3.3% (inactive).
Regarding `c1cncc(-c2nnc3n2C2(CCCCC2)Cc2ccccc2-3)c1`, the inhibition is -4.9% (inactive).
For `CN(C)/C=C(\C#N)C(=O)c1cccnc1Oc1cccc(F)c1`, the inhibition is -5.1% (inactive).
Next, `CC(C)(CNC(=O)c1cc(=O)[nH]c2ccccc12)N1CCOCC1`: 31% (active).
Next, `CC(=O)Nc1ccc(S(=O)(=O)N2CCN(C(=O)c3ccccc3F)CC2)cc1`: -10.6% (inactive); `Cc1cc(=O)oc2cc(OC(C)C(=O)Nc3ccc(N4CCOCC4)cc3)ccc12` (stereo unspecified): 22.6% (inactive); `COC(=O)C1(O)CC(C(C)C)=NN1C(=O)c1ccc(Cl)cc1` (stereo unspecified): -3.2% (inactive).
To `CCC1(C)Cc2c(sc3[nH]c(=S)n(Cc4ccccc4)c(=O)c23)CO1` (stereo unspecified) belongs -4.8% (inactive); to `CC(C)c1ccc(N2CCN(C(=O)c3ccccc3NC(=O)/C=C(\C(=O)O)c3ccccc3)CC2)cc1`, -24.1% (inactive).
For `CC(C)C(=O)NC(=S)Nc1ccccc1F`, the inhibition was 1.1% (inactive).
To `COc1ccc(Cl)cc1NC(=O)CN(C)C(=O)CNC(=O)C12CC3CC(CC(C3)C1)C2` belongs -36% (inactive); to `O=C(CSc1nnc(-c2c[nH]c3ccccc23)o1)c1ccccc1`, 11.5% (inactive).
As to `COc1ccc(Cc2nnc(SCC(=O)c3cccc([N+](=O)[O-])c3)n2C)cc1`, the inhibition was -8.8% (inactive).
As to `CCOC(=O)COc1cc(OCC(=O)OCC)c2c(=O)cc(-c3ccccc3)oc2c1`, the inhibition was 5.4% (inactive).
For `COc1ccc(NC(=O)/C(Cl)=C(/Cl)S(=O)Cc2ccc(C)cc2)cn1` (stereo unspecified), the inhibition was 81.8% (active).
As for `NS(=O)(=O)c1ccc(Nc2nc(-c3ccccc3)cs2)cc1`, the inhibition was 18.6% (inactive).
Next, `Cc1cc(NC(=O)c2cccc(N3C(=O)CCC3=O)c2)no1`: -4.7% (inactive); `CC1C/C(=N/NC(=O)c2cccs2)CC(C)(C)C1` (stereo unspecified): 25.5% (inactive); `Cc1ccccc1NC(=O)Cc1nnc(SCC(=O)N2CCN(c3ccccc3)CC2)n1C`: -36.6% (inactive).
Next, `COc1ccc(NC(=O)CSc2nc(NS(=O)(=O)c3ccc(C)cc3)cc(=O)[nH]2)cc1`: 0.1% (inactive); `CCC(C)NC(=O)c1ccccc1NC(=O)c1ccccc1N(C)S(C)(=O)=O` (stereo unspecified): -10.8% (inactive); `C=CCOc1ccc(Cl)cc1CNCCCN1CCOCC1`: 5.6% (inactive).
To `Cc1nc(C)c(C(=O)N(c2ccc(C)c(C)c2)C(C(=O)NCc2ccco2)c2ccccc2)s1` (stereo unspecified) belongs -3.5% (inactive).
As to `Cc1c(C(=O)CN2CCOCC2)[nH]c2ccccc12`, the inhibition is -7.9% (inactive).
To `COc1ccccc1NC(=O)c1ccc(C)s1` belongs -3.2% (inactive); to `c1ccc2c(C[n+]3csc4ccccc43)cccc2c1`, -13.2% (inactive).
To `CC(C)C(NS(=O)(=O)c1cccs1)C(=O)Nc1nc(C(C)(C)C)cs1` (stereo unspecified) belongs 1.6% (inactive); to `O=C(CSCc1ccc([N+](=O)[O-])cc1)NCCSCc1ccccc1`, 8.4% (inactive).
With `CCOC(=O)c1c(NC(=O)CSc2nnc(C)c(=O)[nH]2)sc2c1CCC2`, the inhibition was 7.7% (inactive).
To `O=S(=O)(c1ccc(Br)cc1)n1ccc2ccccc21` belongs 5.3% (inactive); to `Cc1cc(C)n(C(=O)CCNC(=O)c2ccccc2Cl)n1`, 0.3% (inactive).
To `CCCCNc1ccc(C(=O)Nc2cccc(C)n2)cc1[N+](=O)[O-]` belongs -3.1% (inactive).
Next, `COC(=O)c1c(CCl)noc1C(=O)NC(C)C`: -0.8% (inactive).
For `O=C(Nc1nnc(SCc2c(Cl)cccc2Cl)s1)C1CCCO1` (stereo unspecified), the inhibition was 6.6% (inactive).
As to `CCc1ccccc1NC(=O)CSc1nnc([C@@H](NC(=O)OC(C)(C)C)C(C)CC)o1` (stereo partly specified), the inhibition was -19.4% (inactive).
Next, `O=C(CSc1nc2ncccc2[nH]1)Nc1ccc2c(c1)OCCO2`: 97% (active); `Cc1noc(C)c1CSCC(=O)Nc1nc2ccc(Oc3ccccc3)cc2s1`: -3.4% (inactive); `Cc1nc(N2CCOCC2)nc2c1CCCC2`: 1.7% (inactive).
